Sampled rows, rich in hits. Any-hit rate of the full collection: about 3.3%.
D3 ag: qHTS of D3 Dopamine Receptor Agonist: qHTS. D(3) dopamine receptor (Homo sapiens), P35462. D3R DiscoveRx beta-arrestin cells, luminescence, 90 min. max activation, %. actives 0.58% (n = 410,000). AID 652048, 2013; in the data active = max activation above about 30%
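Agonist mode: compounds and dopamine controls were applied to plated cells for 90 min at 37 degrees C after an overnight attachment at 1500 cells/well. Luminescent read-out followed 30 - 60 minutes at room temperature with DiscoveRx detection reagent.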
D3 antag: qHTS of D3 Dopamine Receptor Antagonist: qHTS | max response, negative = inhibition, % | actives 2.5% (n = 360,000) | D(3) dopamine receptor (Homo sapiens), P35462 | D3R cells, DiscoveRx beta-arrestin luminescence, antagonist mode; hits give low values; in the data active = max response below about -50%; inconclusive = no clear call, values can overlap the other calls
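Cells plated overnight at 1500 cells/well, then exposed to library compounds with dopamine controls for 90 minutes at 37 degrees C. DiscoveRx reagent added for 30–60 minutes at room temperature; luminescence read, quantitative HTS format.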
LDHA inh: qHTS assay for inhibitors of human lactate dehydrogenase | purified LDHA, NADH/diaphorase-resazurin fluorescence; hits give low values | activity change, % (values are at about 110 or 230 µM) | actives 0.15% (n = 480,000) | L-lactate dehydrogenase A chain (Homo sapiens), P00338 | AID 1347041, 2019; in the data active = activity change below about -30%; inconclusive = mostly about -25% to -30%
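Human LDH5 at 2 nM final in Tris HCl pH 7.4 with 0.06 mM NADH and 0.2 mM pyruvate, reacted 5 minutes at room temperature. Remaining NADH coupled via diaphorase/resazurin; resorufin fluorescence read at 0 and 20 minutes, normalized to enzyme-free and DMSO wells.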
PI5P4K alpha inh: qHTS for Inhibitors of phosphatidylinositol 5-phosphate 4-kinase (PI5P4K) | max response, % | PI5P4Kalpha enzyme, ADP-Glo luminescence, 60 min; hits give low values | Phosphatidylinositol 5-phosphate 4-kinase type-2 alpha (Homo sapiens), P48426 | actives 1.2% (n = 330,000); active = max response of -50% or lower; inconclusive = between -30% and -50%; inactive = -30% or higher; also: value at the top dose of about 77 µM
Target sequence (P48426 whole entry, looked up): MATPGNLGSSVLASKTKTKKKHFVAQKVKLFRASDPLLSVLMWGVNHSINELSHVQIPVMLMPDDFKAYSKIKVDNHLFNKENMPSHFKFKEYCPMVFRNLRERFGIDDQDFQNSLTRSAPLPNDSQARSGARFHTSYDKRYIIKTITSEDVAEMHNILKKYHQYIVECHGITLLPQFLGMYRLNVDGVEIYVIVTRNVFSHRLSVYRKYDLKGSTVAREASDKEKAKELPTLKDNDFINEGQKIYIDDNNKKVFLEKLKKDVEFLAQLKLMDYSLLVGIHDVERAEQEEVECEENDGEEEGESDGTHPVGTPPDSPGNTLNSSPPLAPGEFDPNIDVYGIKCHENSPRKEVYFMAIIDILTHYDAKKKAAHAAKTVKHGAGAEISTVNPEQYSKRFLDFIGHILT
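Human PI5P4Kalpha with substrate in 0.038 M HEPES pH 7.4, 0.28 mM EGTA, 0.1% CHAPS, 5% DMSO; reaction started with 5 microM ATP (final), 60 min at room temperature. ADP formed read by ADP-Glo luminescence.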
PI4K2A inh: qHTS for small molecular inhibitors of PI4K2A; Phosphatidylinositol 4-kinase type 2-alpha (Homo sapiens), Q9BTU6; purified PI4K2A, ADP-Glo luminescence, 1 h; hits give low values; activity change, negative = inhibition, % at 76.9 µM; actives 0.13% (n = 420,000); AID 1346378, 2018; in the data active = activity change below about -50%; inconclusive = mostly about -30% to -49%
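Compounds are screened against recombinant PI4K2A using PI as substrate and ATP, the latter dispensed at 300 microM. Reactions run one hour at ambient temperature before ADP-Glo detection; full inhibition defined by wells lacking enzyme.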
Hits are given with their value; 0 = inactive; ? = inconclusive; - = no result given.

SMILES | D3 ag | D3 antag | LDHA inh | PI5P4K alpha inh | PI4K2A inh
ClC1=C(Cl)[C@]2(Cl)[C@@H]3[C@@H]4C[C@@H]([C@H]5O[C@@H]45)[C@@H]3[C@@]1(Cl)C2(Cl)Cl | 0 | - | - | - | 0
C[N+](C)(C)CC(F)([N+](=O)[O-])[N+](=O)[O-] | - | - | 0 | - | -
O=S(=O)(F)CCS(=O)(=O)c1ccc(Cl)cc1 | - | - | 0 | - | -
O=C(NC(O)C(Cl)(Cl)Cl)NC(O)C(Cl)(Cl)Cl (configuration not stated) | 76.7 | - | 0 | - | 0
Nc1ccc(Br)cc1C(=O)c1ccc(Cl)cc1 | - | - | 0 | - | -
COc1cccc2cc(-c3ccc(OCC(=O)N4CCN(C)CC4)cc3)c(=O)oc12 | - | - | 0 | - | -
COc1ccc(CCn2c(O)c(/C=N/NC(=O)c3ccncc3)c(=O)[nH]c2=O)cc1OC | 0 | 0 | 0 | -82.4 | 0
C=C1[C@@H](C)[C@H]2[C@H](Cc3ccccc3)NC(=O)[C@]23OC(=O)/C=C/[C@H](O)CCC[C@@H](C)C/C=C/[C@H]3[C@@H]1O | 78.3 | 0 | 0 | 0 | 0
CSc1ccc(CN2CCN(Cc3ccccc3Cl)CC2)cc1 | 0 | -96.5 | -30.6 | 0 | 0
O=C(C1CCCO1)N1CCC2(CC1)OCCO2 (configuration not stated) | 0 | -59.5 | 0 | - | 0
O=C(N/N=C/c1c(O)n(C2CC2)c(=S)[nH]c1=O)c1ccccc1O | 0 | 0 | 0 | -58 | 0
CC(C)(C)n1nnnc1C(CCc1ccccc1)N1CCC2(CC1)C(=O)NCN2c1ccccc1 (configuration not stated) | 0 | -68.3 | 0 | 0 | 0
CCN1CCN(c2cn[nH]c(=O)c2Cl)CC1 | 0 | -75 | 0 | 0 | 0
COc1ccc(CC(=O)N(CCN(C)C)CC2CCCN(Cc3ccccc3F)C2)cc1 (configuration not stated) | 0 | 0 | 0 | 0 | 0
O=[N+]([O-])c1cccc(CN2CC=C(c3ccc(F)cc3)CC2)c1 | 0 | -98.8 | 0 | 0 | 0
CSc1ncc(/C=C2/C(=O)NC(=O)N(c3ccc(C(C)C)cc3)C2=O)cn1 | 0 | 0 | 0 | ? | 0
Cc1nn(C)c(C)c1C1SCC(=O)Nc2c1cnn2-c1ccccc1 (configuration not stated) | - | - | 0 | - | -
COc1cccc(CNCCc2ccc(Cl)cc2)c1 | - | - | 0 | - | -
CN1C[C@H](CNC(=O)OCc2ccccc2)C[C@@H]2c3cccc4c3c(cn4C)C[C@H]21 | 0 | -117 | 0 | 0 | 0
C[N+](C)(C)CC1CCC1 | - | - | 0 | - | -
C/C(=N\NC(=O)c1ccncc1)c1c(O)n(Cc2ccccc2)c(=O)[nH]c1=O | 0 | 0 | 0 | ? | 0
CCC(c1nnnn1C(C)(C)C)N1CCC2(CC1)C(=O)NCN2c1ccccc1 (configuration not stated) | 0 | 0 | 0 | 0 | 0
O=C(c1ccccc1)c1cn(CC(=O)N2CCCc3ccccc32)c2ccccc12 | 0 | 0 | 0 | 0 | 0
O=C1NCN(c2ccccc2)C12CCNCC2 | 0 | -86.1 | 0 | - | 0
CCOc1ccccc1NC(=O)c1cn(CC)c2ccccc12 | - | - | 0 | - | -
SMILES | D3 ag | D3 antag | LDHA inh | PI5P4K alpha inh | PI4K2A inh
CN1C[C@H](C(=O)N[C@]2(C)O[C@@]3(O)[C@@H]4CCCN4C(=O)[C@H](Cc4ccccc4)N3C2=O)C=C2c3cccc4[nH]cc(c34)C[C@H]21 | 0 | - | - | - | -
CC(=O)O[C@H]1C[C@H](O[C@H]2[C@@H](O)C[C@H](O[C@H]3[C@@H](O)C[C@H](OC4CC[C@@]5(C)[C@H](CC[C@@H]6[C@@H]5CC[C@]5(C)[C@@H](C7=CC(=O)OC7)CC[C@]65O)C4)O[C@@H]3C)O[C@@H]2C)O[C@H](C)[C@H]1O[C@@H]1O[C@H](CO)[C@@H](O)[C@H](O)[C@H]1O (some centres not stated) | 0 | - | - | - | -
CC(=O)Nc1ccc(C=C2C(=O)NC(=O)NC2=O)cc1 | 0 | 0 | 0 | ? | 0
O=C(O)c1cncc(O)c1 | - | - | 0 | - | -
CC(=Nc1c(C)n(C)n(-c2ccccc2)c1=O)c1c(O)n(Cc2ccccc2)c(=O)[nH]c1=O | 0 | -51 | 0 | 0 | 0
CCOC(C(=O)OCCC[N+](C)(CC)CC)(c1ccccc1)c1ccccc1 | 0 | 0 | 0 | - | 0
CC(C)Cc1nc(N2CCNCC2)c(C#N)c2c1CCCC2 | - | - | 0 | - | -
COc1cccc(CCNCc2ccc(OC)c3ccccc23)c1 | - | - | 0 | - | -
Oc1ccc2[nH]cc(CCCCN3CC=C(c4ccccc4)CC3)c2c1 | 54.9 | - | - | - | 0
CCN(CC)CCO[C@H]1CC[C@@]2(C)C(=CC[C@@H]3[C@@H]2CC[C@]2(C)C(=O)CC[C@@H]32)C1 | 34.2 | - | - | - | -
CC1CCCN(CC(=O)N2CCCc3ccccc32)C1 (configuration not stated) | 0 | -57 | 0 | - | 0
C=CCN1C(=O)NC(=O)/C(=C/c2ccc(OC)c(CSc3ccccn3)c2)C1=O | 0 | 0 | 0 | -71.4 | ?
C/C(=N\NC(=O)c1ccccc1)c1c(O)n(C2CCCCC2)c(=O)[nH]c1=O | 0 | 0 | 0 | -51 | 0
CN(C)c1cccc(CN2CCN(c3ccccc3)CC2)c1 | 0 | -85.2 | 0 | 0 | 0
COC(=O)C1=C(c2cccc(OCc3ccccc3)c2)C[C@@H]2CC[C@H]1N2C(=O)NCc1ccccc1 | 0 | 0 | 0 | 0 | 0
Cc1nc2c(=O)n(C)c(=O)nc-2n(C)n1 | 0 | -98.1 | 0 | 0 | -55.4
Cc1cc(Br)c(NC(=O)CN2CC=C(c3ccccc3)CC2)c(Br)c1 | 0 | 0 | 0 | 0 | 0
CCOC(=O)C1=C(N)Oc2c(c(=O)oc3ccccc23)C12C(=O)Nc1ccc(F)cc12 (configuration not stated) | - | - | 0 | - | -
CC(C(=O)c1ccccc1)N(C)C (configuration not stated) | - | - | - | - | 0
CC(=O)OCC(=O)[C@H]1CC[C@H]2[C@@H]3CC[C@H]4C[C@H](O)CC[C@]4(C)[C@H]3C(=O)C[C@]12C | 0 | -84.8 | 0 | 0 | 0
CCOc1ccc(C=C2C(=O)NC(=S)NC2=O)cc1OCC | 0 | 0 | 0 | ? | 0
O=C(O)c1ccc2[nH]cc(CCCCN3CC=C(c4ccccc4)CC3)c2c1 | 72.6 | - | - | - | 0
CC(C)CN(CC(C)C)c1ccc(C=C2C(=O)NC(=S)NC2=O)cc1[N+](=O)[O-] | 0 | 0 | 0 | -101 | 0
